# From PubChem BioAssay AID2546 (National Center for Advancing Translational Sciences (NCATS), 2010)
# About 11,000 (3.5%) of roughly 310,000 compounds were called active. Entries that show only a call come without a potency. Not shown: some 8% with an inconclusive outcome. Calls come from the whole dose curve; as a rule, active = well fitted inhibition curve with a large enough effect; inconclusive = small, poorly fitted or top-dose-only effect, or effect the other way; inactive = flat fitted curve, though single readings scatter. This excerpt belongs to a sample that is enriched for actives.
# Assay: VP16 counterscreen qHTS for inhibitors of ROR gamma transcriptional activity;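 note: Gal4-VP16 expression switched on by copper sulfate through the metallothionein promoter; nearly all actives have a fitted effect of over 50% in size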
# Conditions: Drosophila S2 Gal4-VP16 UAS-luciferase, luminescence, 20 h; series mostly up to 53.6 µM
# Potency is the fitted concentration of half-maximal effect.
SMILES,Potency,"activity, negative = inhibition"
CC(Cc1cccs1)N(Cc1ccc(Cl)cc1)C(=O)c1ccncc1 (stereo unspecified),inactive,
O=C(Nc1nnc(C2COc3ccccc3O2)o1)c1ccc(F)cc1 (stereo unspecified),0.562 µM (active),
O=C(NCc1ccccc1Cl)C1CCN(S(=O)(=O)c2cccc3nonc23)CC1,inactive,
COc1cc(/C=N/O)cc(Br)c1OCc1cccc(Cl)c1,11.2 µM (active),
O=C(O)c1cccc(NC(=O)c2cc(-c3cccc(Cl)c3)nc3ccccc23)c1,inactive,
NS(=O)(=O)c1ccc(Nc2nc(-c3ccccc3)cs2)cc1,inactive,
COc1ccc(OCc2cc(C(=O)NCC3(C)COC3)no2)c(Cl)c1,inactive,
Cc1ccc(CNC(=O)c2c(-c3ccccc3)noc2C)cc1,inactive,
O=C(NCCc1ccccc1Cl)C1CCC(=O)N(CCCc2ccccc2)C1 (stereo unspecified),inactive,
OC(c1nc2ccc(F)cc2[nH]1)C(O)c1nc2ccc(F)cc2[nH]1 (stereo unspecified),inactive,
CCC(O)CNc1nc(-n2nc(C)cc2C)nc2sc3c(c12)CC(C)(C)OC3 (stereo unspecified),3.98 µM (active),
COc1ccc(COC(=O)c2ccc(Cl)c(S(=O)(=O)N3CCOCC3)c2)cc1F,inactive,
Cc1ccc(C2=Nc3c(ccc4ccccc34)C(c3ccncc3)=NN2)cc1,inactive,
Fc1ccc2[nH]c3c(N4CCN(Cc5ccc6c(c5)OCO6)CC4)ncnc3c2c1,7.08 µM (active),
Cc1nc2cc3c(cc2s1)OCO3,inactive,
COc1ccc(C(=O)NCc2nnc(SCC(=O)Nc3cccc(OC)c3)o2)cc1,inactive,
O=C(Nc1nnc(-c2ccc(Cl)cc2)o1)c1ccccc1Br,4.47 µM (active),
CCc1cccc(CC)c1NC(=S)NCc1ccc2[nH]c(C)cc2c1,11.2 µM (active),
COc1ccc(C(=O)/C=C/Nc2ccccn2)cc1,3.55 µM (active),
C=CCn1c(CCc2ccc(OC(C)C)cc2)n[nH]c1=S,inactive,
CCCCNC(=O)C(=O)c1ccccc1NC(C)=O,inactive,
O=C(Nc1sc2c(c1C(=O)O)CCC2)c1ccccc1F,inactive,
Cc1ccc(Cn2ccc(NC(=O)c3cc(C(C)C)on3)n2)cc1,inactive,

SMILES,Potency,"activity, negative = inhibition"
CCNc1ncc2ncc(=O)n(Cc3cccc(OC)c3)c2n1,11.2 µM (active),
CN1C(=O)/C(=C/c2ccc(C(=O)NC3CCCC3)cc2)Oc2ccccc21,inactive,
O=C(C1CCN(Cc2ccc(Cl)cc2)CC1)N1CCN(Cc2ccc3c(c2)OCO3)CC1,inactive,
CC(=O)NCCc1nc2cc(NC(=O)c3ccccc3)ccc2n1C,inactive,
C=CCNC(=S)NNc1ncnc2sc3c(c12)CC(C)(C)OC3,7.08 µM (active),
COc1ccc(NC(=O)CCS(=O)(=O)c2cc3c(cc2Cl)NC(=O)CO3)cc1OC,inactive,
COC(=O)c1ccc2c(=O)n(CC3CCCO3)c(=S)[nH]c2c1 (stereo unspecified),5.01 µM (active),
CC(C)CC(=O)NC(=S)NCc1ccccc1,10 µM (active),
CCOC(=O)[C@H]1[C@H]2COc3cc(OC)ccc3[C@@H]2N2C(=O)N(c3ccc(Br)cc3)C(=O)[C@@]12C,inactive,
C/C(=N\N(C)C)c1ccc(OCCOc2ccc([N+](=O)[O-])cc2)cc1,inactive,
Cc1cccc(NC(=O)c2sc(-c3ccccc3)nc2-c2ccc([N+](=O)[O-])cc2)c1,inactive,
COc1ccc(NC(=O)C/C(C)=N/NC(=O)c2cnccn2)cc1Cl,inactive,
Clc1cccc(CN2COc3c(cc(Cl)c4cccnc34)C2)c1,1.41 µM (active),
COc1ccc(CCn2c(=N)c(C(=O)NCc3ccco3)cc3c(=O)n4cccc(C)c4nc32)cc1,inactive,
CS(=O)(=O)N1CCc2nc(-c3ccccc3)sc2C1,inactive,
O=c1oc(-c2ccco2)nc2sc3c(c12)CCCCC3,inactive,
O=C(NCCOc1ccccc1)c1ccccc1,inactive,
COc1ccc(CN2CN(C3CCCC3)CSC2=S)cc1,11.2 µM (active),
CC(C)CNC(=O)C(=O)NCc1ccccc1,inactive,
O=c1c2ccccc2nc(N/N=C/c2ccccc2)n1O,inactive,
CSc1nc2ccccc2c(=O)n1Cc1ccc(F)cc1,,7.17% [at 10 µM] (inactive)
CCn1c(=O)cc(OCC(=O)NCCCN2CCN(c3cccc(Cl)c3)CC2)c2ccccc21,inactive,
Cc1cc(-c2ccc(C)c(S(=O)(=O)NCCCN(Cc3ccccc3)C(C)C)c2)on1,inactive,

SMILES,Potency,"activity, negative = inhibition"
Cc1ccc(Nc2nc(-c3sc(NC(=O)c4ccccc4)nc3C)cs2)cc1,inactive,
CC(=O)Nc1cc(C(=O)O)ccc1S(=O)(=O)c1ccc(Cl)cc1,inactive,
CCc1ccc(N(CC(=O)NCc2cccnc2)S(=O)(=O)c2ccccc2)cc1,14.1 µM (active),
COc1ccc(OC)c(NC(=O)c2ccc3c(c2)CCN3S(C)(=O)=O)c1,inactive,
COc1ccc(NC(=O)CCCNC(=O)Cn2cnc3sc4c(c3c2=O)CCCC4)cc1OC,inactive,
CSCCC(NC(=O)c1ccc(=O)n(C)n1)c1nc2ccccc2[nH]1 (stereo unspecified),inactive,
Cc1ccc(S(=O)(=O)Oc2ccc(/C=N/NC(=O)c3ccncc3)cc2)cc1,inactive,
COc1ccc(-c2cc(C(=O)N3CCN(c4ccc(F)cc4)CC3)no2)cc1,inactive,
CCSc1nc2sc3c(c2c(=O)[nH]1)CC(C)(C)OC3,inactive,
COC(=O)CNC(=O)c1ccc(OC2CCN(C(=O)C3CC3)CC2)cc1,inactive,
CN1CN(C)c2ccc([N+](=O)[O-])c3cccc1c23,inactive,
CC(C)c1cc(C(=O)N/N=C/c2ccoc2)c(O)c(C(C)C)c1,3.16 µM (active),
O=C(Cc1ccccc1F)NC1CCSc2ccccc21 (stereo unspecified),inactive,
Oc1ccccc1C=NC1CCCCC1N=Cc1ccccc1O (stereo unspecified),inactive,
COc1cc(C(=O)N[C@@H](C)C(=O)NCc2ccco2)cc(OC)c1OC,inactive,
CCOc1ncccc1C(=O)NCCc1ccc(OC)cc1,inactive,
COc1ccc(-c2nc(CS(=O)(=O)CC(=O)NCc3cccc(Br)c3)c(C)o2)cc1,inactive,
c1c2c(cc3sc(N4CCCCC4)nc13)OCCO2,1.26 µM (active),
O=C(Nc1cccnc1)c1cccc(S(=O)(=O)N2CCCC2)c1,inactive,
Cc1cc(=O)n2[nH]c(-c3cccc(Cl)c3)cc2n1,inactive,
COc1ccccc1C(=O)NC(CCSC)C(=O)NNC(=O)c1csc(N2CCOCC2)n1 (stereo unspecified),inactive,
O=S(=O)(c1cccc(-c2nnc3n2CCCCC3)c1)N1CCOCC1,inactive,
COc1cc2c(cc1OC)C(c1ccccc1Br)NC(=O)C2 (stereo unspecified),inactive,

SMILES,Potency,"activity, negative = inhibition"
CCN(CC)c1ccc(/C=N/NC(=O)CNC(=O)c2cccnc2)cc1,inactive,
CCN(CC)CCn1cnc2c1c(=O)[nH]c(=O)n2Cc1ccccc1,inactive,
C/[N+]([O-])=C\c1ccc([N+](=O)[O-])o1,inactive,
CCOC(=O)CC1COCCN1C(=O)c1cc(COc2ccc(F)c(F)c2)on1 (stereo unspecified),inactive,
Cc1cc(C2=NNC(=Nc3ccc(S(=O)(=O)N4CCOCC4)cc3)SC2)c(C)n1CC1CCCO1 (stereo unspecified),inactive,
O=C(CC1CCCCC1)NCc1ccccc1,inactive,
COc1ccc(OC)c(CNC(=O)Cn2nc(C)c3c(C)n(-c4ccc(C)cc4)nc3c2=O)c1,inactive,
N#C/C(=C(/O)COc1cccc2ccccc12)c1nc2ccccc2[nH]1,7.94 µM (active),
CC(C)c1ccc(NC(=O)Cn2ncc3ccccc32)cc1,inactive,
Cc1cccc(CS(=O)(=O)c2ncc(Cl)c(C(=O)Nc3ccc(F)cc3)n2)c1,3.16 µM (active),
Cc1cccn2cc(-c3cccc(S(=O)(=O)N4CCCCC4)c3)nc12,inactive,
CCOCCCn1c(SCC(=O)Nc2cc(OC)ccc2OC)nc2ccccc2c1=O,inactive,
O=C(COc1ccc2c3c(c(=O)oc2c1)CCCC3)NCC(O)c1ccccc1 (stereo unspecified),inactive,
CCOC(=O)c1c(NC(=O)C(C)Sc2c[nH]c3ccccc23)sc2c1CCC2 (stereo unspecified),inactive,
O=C(c1ccccc1)c1ccc(C(=O)N2CCN(c3ccccc3)CC2)cc1,inactive,
CC(C)=N/N=C1/NC(=O)C(Cc2ccccc2)S1 (stereo unspecified),2.82 µM (active),
CC(=O)c1sc(NC(=O)c2ccc(C)cc2)nc1C,inactive,
Cc1cc(=O)[nH]c(N/N=C/c2ccc3c(c2)OCCO3)n1,inactive,
CCOc1ccc(C(C(=O)NC2CCCC2)N(C(=O)c2snc(C(N)=O)c2N)C2CCCC2)cc1 (stereo unspecified),inactive,
Cc1cc(N2CCN(C)CC2)nc2ccc(NC(=S)N3CCOCC3)cc12,inactive,
CCOc1c(Br)cc(/C=C2\C(=O)N(CCC#N)N=C2C)cc1OC,11.2 µM (active),
COc1cc(NC(=O)Nc2ccc(C)cc2)cc([N+](=O)[O-])c1,inactive,
O=c1c2ccccc2nc2n1C(CSc1ccc(F)cc1)CN2 (stereo unspecified),inactive,

SMILES,Potency,"activity, negative = inhibition"
COc1ccc(-c2nnc(SCC(=O)c3cccs3)o2)c(OC)c1,inactive,
COc1ccc(/C=N/NC(=O)c2cccc(C(F)(F)F)c2)cc1,,6.66% [at 10 µM] (inactive)
O=C(NCCc1nnc2ccc(SCC(=O)N3CCOCC3)nn12)c1ccccc1,inactive,
COC(=O)c1cc(S(=O)(=O)N2CCN(c3cc(C)ccc3C)CC2)c[nH]1,inactive,
COC(=O)C1CCN(C(=O)c2ccc3oc(Cc4ccc(Cl)cc4)nc3c2)CC1,inactive,
Cc1cccc(NC(=O)COC(=O)CCc2ccccc2)c1C,inactive,
CCCc1cc(-c2n[nH]c(=S)n2CC)c2ccccc2n1,inactive,
CCN1C(=NCCc2cccnc2)N[C@@H](c2ccccc2)C(C(=O)OC)=C1C,inactive,
Cc1ccnc(NS(=O)(=O)c2ccc(NC(=O)c3ccc(S(=O)(=O)N4CCOCC4)cc3)cc2)n1,inactive,
CCCn1c2ccccc2c2cnn(CC(=O)NCCCN3CCCCC3CC)c(=O)c21 (stereo unspecified),inactive,
O=c1oc2ccccc2cc1-c1cn(-c2ccccc2)c(=S)[nH]1,1.78 µM (active),
Cc1n[nH]c(=O)n1-c1ccc(Oc2ccccc2)cc1,0.891 µM (active),
COc1ccc(C(=O)NCCn2nc(C)cc2C)cc1OC1CCN(C(C)=O)CC1,inactive,
Cc1oc(-c2ccccc2F)nc1CS(=O)CC(=O)NCCN1CCCCC1C (stereo unspecified),inactive,
COc1ccc(-c2cn3ccc(C)cc3n2)cc1,5.01 µM (active),
CCN(CC)c1ccc(/C=N/Nc2nc(C)cc(C)n2)c(O)c1,4.47 µM (active),
COc1ccc(NC(=O)C(C)N2c3cccc4cccc(c34)S2(=O)=O)c(OC)c1 (stereo unspecified),inactive,
O=[N+]([O-])c1ccc2c(c1)Nc1nc3ccccc3nc1N2,inactive,
CSCC[C@H](NC(=O)N1CCn2c1nc1ccccc12)C(=O)NC1CCCCC1,inactive,
